Only some compounds are listed: those with a hit (about 2.3% of all), similar ones and a draw of the others.
M1 ag: human M1 muscarinic receptor agonists, primary screen, Fluo-8 calcium fluorescence, CHO-K1 cells, HTS. Muscarinic acetylcholine receptor M1 (Homo sapiens), P11229. CHO-K1 hM1, agonist mode; 0% DMSO, 100% acetylcholine EC100. 360,000 tested, 0.33% active. activation, % at 3 µM;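 active = activation above the run's mean compound activation plus 3 SD, cut at about 16% in these data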;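 also: peak over basal fluorescence ratio within a 140 s kinetic read after compound addition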
Target sequence (P11229 whole entry, looked up): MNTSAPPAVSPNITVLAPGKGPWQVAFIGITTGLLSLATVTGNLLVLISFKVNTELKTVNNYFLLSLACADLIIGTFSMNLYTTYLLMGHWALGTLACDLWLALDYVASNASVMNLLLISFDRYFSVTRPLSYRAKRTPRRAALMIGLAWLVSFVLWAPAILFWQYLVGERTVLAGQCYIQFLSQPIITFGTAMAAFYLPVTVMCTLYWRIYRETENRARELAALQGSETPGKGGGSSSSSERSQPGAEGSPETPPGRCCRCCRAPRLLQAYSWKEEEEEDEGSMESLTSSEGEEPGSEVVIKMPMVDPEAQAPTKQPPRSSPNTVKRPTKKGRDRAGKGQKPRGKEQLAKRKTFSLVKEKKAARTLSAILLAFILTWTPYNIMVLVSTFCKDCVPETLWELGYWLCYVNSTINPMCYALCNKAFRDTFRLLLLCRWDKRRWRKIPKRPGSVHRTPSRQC
M1 PAM: human M1 muscarinic receptor positive allosteric modulators, primary screen, CHO-K1 cells, Fluo-8 calcium fluorescence, 1536-well. Muscarinic acetylcholine receptor M1 (Homo sapiens), P11229. CHO-K1 hM1, ACh EC20; 0% = ACh EC20, 100% = maximal ACh. activation, % at 3 µM. 360,000 tested, 0.088% active. AID 588819, 2011; in the data active = activation above about 19%, passing the limit was not always enough
CHO-K1 Ca ag: counter-screen for M1 agonists: effect in parental CHO-K1 cells | activation, % at 3 µM | 360,000 tested, 0.48% active | AID 602248, 2012 | Fluo-8 calcium fluorescence; scaled to maximal ATP response, vehicle zero; in the data active = activation above about 15%;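 also: untransfected CHO-K1 host cells lacking M1 receptor as counterscreen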
CHO-K1 Ca antag: M1 antagonist counterscreen hit in parental CHO-K1 cells. ATP-induced calcium, Fluo-8 fluorescence. inhibition, % at 3 µM. 360,000 tested, 0.6% active;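 active = inhibition above a per-plate cutoff, the plate's mean sample inhibition plus 3 SD, cut at about 24% in these data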
CHRM1 antagonist: human M1 muscarinic receptor antagonists, primary screen, CHO-K1 cells, Fluo-8 calcium fluorescence, 1536-well; CHO-K1 hM1, ACh EC80 antagonist; inhibition, % at 3 µM; 360,000 tested, 1.3% active; AID 588852, 2011;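 active = percent inhibition above its own plate's cutoff, namely the mean of that plate's compound wells plus 3 SD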;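 also: peak over basal fluorescence ratio during 140 s after agonist addition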
CHO-K1 Ca PAM: nonselective calcium activators in parental CHO-K1 cells, primary screen, counter-screen for M1 PAM project, cell-based, Fluo-8 calcium fluorescence, full deck, 1536-well; ATP EC20; 0% at ATP EC20, 100% at ATP max; activation, % at 3 µM; 360,000 tested, 0.02% active;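 active = activation above the run cutoff, the mean activation of all test compounds plus 3 SD, cut at about 40% in these data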;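 also: peak over basal fluorescence ratio in a 140 s read after ATP addition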
Of the large screens only hits and unclear results are named; the others gave an inactive call.

Cc1ccccc1Nc1ccc([N+](=O)[O-])cn1	none
O=C(N/N=C/c1ccc(O)c(O)c1)c1ccc(CSc2cccc3cccnc23)cc1	M1 ag 24
COc1cccc(C=Cc2nccc3ccccc23)c1OC	none
O=C1CCC[C@@H]2C=C[C@H](c3ccc(Br)cc3)[C@H]3CCN1[C@@H]32	none (no result: M1 ag, M1 PAM, CHRM1 antagonist)
CC1(C(=O)NC(=S)NNC(=O)c2ccncc2)CCCCC1	M1 ag 39, CHO-K1 Ca ag 28
O=C1NC(Cc2c[nH]c3ccccc23)C(=O)N1Cc1ccccc1 (stereo unspecified)	none
COc1cc(CN(CCN(C)C)Cc2ccccc2)ccc1OCc1ccccc1	CHRM1 antagonist 51.3
CN(CC(=O)NCCc1ccc(F)cc1)Cc1cccc(Cl)c1	none
CCCCNC(=S)NC(=O)c1ccc([N+](=O)[O-])cc1	none
COC(=O)C1CCN(C(=O)CN(C)Cc2ccc(C(C)(C)C)cc2)CC1	CHRM1 antagonist 33.9
Cc1ccc2[nH]c(C(=O)N3CCCCC3)cc2c1	none
CC1CCN(CC(=O)Nc2ccc(S(=O)(=O)NC3CC3)cc2)CC1	CHRM1 antagonist 74.0
Cc1ccc(S(=O)(=O)/N=C2/NC(=O)/C(=C/c3cc([N+](=O)[O-])ccc3O)S2)cc1	M1 ag 32, CHO-K1 Ca ag 20
CCOc1ccc(S(=O)(=O)Nc2ccc(C(=O)NCC(c3ccco3)N(C)C)cc2)cc1 (stereo unspecified)	CHRM1 antagonist 32
FC(F)(F)c1nnc2c(Sc3ccc(Cl)cc3)nc3ccccc3n12	CHO-K1 Ca antag 38.7
COc1cc(/C=N/NC(=O)C(=O)/C=C2\NC3(CCCC3)Cc3ccccc32)ccc1O	M1 ag 22
COc1cc(C(=O)OCC(=O)Nc2ccccc2)cc2c1OCCO2	none
Cc1ccccc1C(=O)N1CCCC(N2CCN(Cc3ccc4c(c3)OCO4)CC2)C1 (stereo unspecified)	none
CCN(CC(=O)Nc1c(F)cccc1F)C(=O)c1ccc(S(=O)(=O)N(CC)c2ccccc2)cc1	none
O=C(COC(=O)CNC(=O)c1ccco1)NCCN1C(=O)CSC1=O	CHO-K1 Ca antag 31
O=C(NCC(c1ccco1)N1CCCCC1)C(c1ccccc1)c1ccccc1 (stereo unspecified)	CHRM1 antagonist 77.9
N#CC1=C(N)Oc2c(oc(CO)cc2=O)C1c1ccccc1[N+](=O)[O-] (stereo unspecified)	none
Cc1noc(C)c1CSc1nc2ccccc2[nH]1	CHRM1 antagonist 24
CN1CCN(c2ccncc2S(=O)(=O)N2CCCCC2)CC1	CHRM1 antagonist 27
Cc1sc[n+](CC(=O)c2ccc(Br)cc2)c1C	none
CN(c1ccccc1)S(=O)(=O)c1cccc(C(=O)OCC(=O)NCc2ccccc2)c1	none
O=C(c1[nH]c(C(F)(F)F)nc1-c1ccccc1)N1CCN(c2ccccc2)CC1	none
Cc1onc(-c2c(Cl)cccc2Cl)c1C(=O)NCCCN1CCOCC1	none
COc1cccc2c1OC1(C)CC2NC(=O)N1c1cccc(C(=O)Nc2ccc3c(c2)OCCO3)c1 (stereo unspecified)	CHRM1 antagonist 28
Cc1ccccc1N1CCN(CCCN2C(=O)CC(=C(c3ccccc3)c3ccccc3)C2=O)CC1	CHRM1 antagonist 95
COC(=O)C1Cc2ccccc2CN1C(=O)CCl (stereo unspecified)	none
COc1ccc(N2CCN(S(=O)(=O)c3cccc4nsnc34)CC2)cc1	none
COc1ccc(CCC(C)N2CCC(Oc3ccc(C(=O)N4CCCC4)cc3)CC2)cc1 (stereo unspecified)	CHRM1 antagonist 67
CCOC(=O)CN(C(=O)CNC(=O)c1ccco1)C(C(=O)NC1CCCC1)c1ccccc1OCC (stereo unspecified)	none

Bioassay records as filed in PubChem BioAssay.
